Source: PMC7862700, “An all-to-all approach to the identification of sequence-specific readers for epigenetic DNA modifications on cytosine”

Each sequence was assayed against T1, ELF5 (Homo sapiens, UniProt Q9UKW6-2 1-255) (assay: DAPPL (digital affinity profiling via proximity ligation, sequencing); 10 mM Tris-HCl pH 7.5, 50 mM NaCl, 1 mM DTT, 4% glycerol, room temperature, 30 min; GST-TFs on glutathione beads, 16-mer random dsDNA library, 0.1% formaldehyde crosslink after washing; high values mean tight binding). Details: protein: recombinant; tags: N-terminal GST; dsDNA, one strand shown.
T1 sequence: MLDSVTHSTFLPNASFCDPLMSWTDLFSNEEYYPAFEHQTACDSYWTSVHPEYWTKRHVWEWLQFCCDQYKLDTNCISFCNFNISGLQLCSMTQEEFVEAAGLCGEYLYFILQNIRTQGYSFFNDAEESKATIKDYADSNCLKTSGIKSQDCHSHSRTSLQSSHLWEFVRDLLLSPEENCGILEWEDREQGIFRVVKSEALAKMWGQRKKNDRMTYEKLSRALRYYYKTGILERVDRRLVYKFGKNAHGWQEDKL
How it was run: (§1)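 The binding signal reported is, for every hexamer, its read frequency for a factor over its read frequency for the tag-only sample. Reads came from pools of yeast-expressed, GST-fused human transcription factors on glutathione beads, barcoded with DNA and mixed with that sample, which were incubated with 200 nmole of a random double-stranded 16-mer DNA library in Tris/NaCl/DTT/glycerol buffer at room temperature for 30 min. After washing, the pools were crosslinked with 0.1% formaldehyde, proximity-ligated with BsaI/T4 ligase for 1 h at 37 °C, PCR-amplified and sequenced on an Illumina NextSeq500.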
With CCGACA the binding signal was 1.25 fold enrichment (6-mer frequency, TF over GST control).
With CGGAAG the binding signal was 3.37 fold enrichment (6-mer frequency, TF over GST control).
TTTAAT was tested, and the binding signal was 1.28 fold enrichment (6-mer frequency, TF over GST control).
In the case of GGAACA, the binding signal is reported as 1.28 fold enrichment (6-mer frequency, TF over GST control).
For TGATAT, the binding signal was 1.09 fold enrichment (6-mer frequency, TF over GST control).
CTTGTC was tested, and the binding signal was 1.3 fold enrichment (6-mer frequency, TF over GST control).
For ATACGC, the binding signal was 1.11 fold enrichment (6-mer frequency, TF over GST control).
In the case of TGACGA, the binding signal is reported as 1.04 fold enrichment (6-mer frequency, TF over GST control).
With CCGCAA the binding signal was 1.39 fold enrichment (6-mer frequency, TF over GST control).
In the case of ACCCCC, the binding signal is reported as 1.12 fold enrichment (6-mer frequency, TF over GST control).
TCAAAT was tested, and the binding signal was 1.07 fold enrichment (6-mer frequency, TF over GST control).
GATTTG was tested, and the binding signal was 1.05 fold enrichment (6-mer frequency, TF over GST control).
In the case of CGTCAC, the binding signal is reported as 1.16 fold enrichment (6-mer frequency, TF over GST control).
For TTCGAG, the binding signal was 1.14 fold enrichment (6-mer frequency, TF over GST control).
For GGTTTC, the binding signal was 1.52 fold enrichment (6-mer frequency, TF over GST control).
ACTGCG was tested, and the binding signal was 1.25 fold enrichment (6-mer frequency, TF over GST control).
In the case of ACTGAC, the binding signal is reported as 1.21 fold enrichment (6-mer frequency, TF over GST control).
For AAGTTG, the binding signal was 1.17 fold enrichment (6-mer frequency, TF over GST control).
With CGCACT the binding signal was 1.23 fold enrichment (6-mer frequency, TF over GST control).
For ACATCG, the binding signal was 1.01 fold enrichment (6-mer frequency, TF over GST control).

The sequences below were run against T2, ETV3 (Homo sapiens, UniProt P41162-2 1-143) in the same assay as above. Details: protein: recombinant; tags: N-terminal GST; dsDNA, one strand shown.
T2 sequence: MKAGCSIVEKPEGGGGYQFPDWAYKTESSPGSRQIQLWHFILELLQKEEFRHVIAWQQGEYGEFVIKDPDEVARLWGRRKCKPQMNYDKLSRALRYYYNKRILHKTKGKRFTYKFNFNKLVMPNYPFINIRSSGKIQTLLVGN
How it was run: as §1
With GTCACA the binding signal was 1.01 fold enrichment (6-mer frequency, TF over GST control).
With ATGGGT the binding signal was 1.3 fold enrichment (6-mer frequency, TF over GST control).
With GTTTGA the binding signal was 1.24 fold enrichment (6-mer frequency, TF over GST control).
For ATTGGG, the binding signal was 1.15 fold enrichment (6-mer frequency, TF over GST control).
In the case of CGTCCC, the binding signal is reported as 1.41 fold enrichment (6-mer frequency, TF over GST control).
For GCTCTG, the binding signal was 1.17 fold enrichment (6-mer frequency, TF over GST control).
TTCCCT was tested, and the binding signal was 1.75 fold enrichment (6-mer frequency, TF over GST control).
With CCGGCC the binding signal was 1.24 fold enrichment (6-mer frequency, TF over GST control).
For TTCTTG, the binding signal was 1.47 fold enrichment (6-mer frequency, TF over GST control).
For TGTTTG, the binding signal was 1.35 fold enrichment (6-mer frequency, TF over GST control).
For ATTGCC, the binding signal was 1.31 fold enrichment (6-mer frequency, TF over GST control).
For ACGCCC, the binding signal was 1.15 fold enrichment (6-mer frequency, TF over GST control).
CACTCC was tested, and the binding signal was 1.26 fold enrichment (6-mer frequency, TF over GST control).
In the case of AAAAAA, the binding signal is reported as 1.33 fold enrichment (6-mer frequency, TF over GST control).
With CAGGAA the binding signal was 1.72 fold enrichment (6-mer frequency, TF over GST control).
GCCCGC was tested, and the binding signal was 1.16 fold enrichment (6-mer frequency, TF over GST control).
In the case of TACGTC, the binding signal is reported as 1.14 fold enrichment (6-mer frequency, TF over GST control).
With TAATCC the binding signal was 1.29 fold enrichment (6-mer frequency, TF over GST control).
With GCGGAA the binding signal was 1.55 fold enrichment (6-mer frequency, TF over GST control).
For TGATGT, the binding signal was 1.15 fold enrichment (6-mer frequency, TF over GST control).
For CCGACA, the binding signal was 1.24 fold enrichment (6-mer frequency, TF over GST control).
CGGAAG was tested, and the binding signal was 3.28 fold enrichment (6-mer frequency, TF over GST control).
In the case of TTTAAT, the binding signal is reported as 1.21 fold enrichment (6-mer frequency, TF over GST control).
For GGAACA, the binding signal was 1.14 fold enrichment (6-mer frequency, TF over GST control).
TGATAT was tested, and the binding signal was 1.15 fold enrichment (6-mer frequency, TF over GST control).
For CTTGTC, the binding signal was 1.31 fold enrichment (6-mer frequency, TF over GST control).
With ATACGC the binding signal was 1.07 fold enrichment (6-mer frequency, TF over GST control).
With TGACGA the binding signal was 1.09 fold enrichment (6-mer frequency, TF over GST control).
CCGCAA was tested, and the binding signal was 1.3 fold enrichment (6-mer frequency, TF over GST control).
For ACCCCC, the binding signal was 1.21 fold enrichment (6-mer frequency, TF over GST control).
With TCAAAT the binding signal was 1.07 fold enrichment (6-mer frequency, TF over GST control).
For GATTTG, the binding signal was 1.1 fold enrichment (6-mer frequency, TF over GST control).
For CGTCAC, the binding signal was 1.11 fold enrichment (6-mer frequency, TF over GST control).
For TTCGAG, the binding signal was 1.09 fold enrichment (6-mer frequency, TF over GST control).
In the case of GGTTTC, the binding signal is reported as 1.46 fold enrichment (6-mer frequency, TF over GST control).
With ACTGCG the binding signal was 1.25 fold enrichment (6-mer frequency, TF over GST control).
For ACTGAC, the binding signal was 1.21 fold enrichment (6-mer frequency, TF over GST control).
In the case of AAGTTG, the binding signal is reported as 1.07 fold enrichment (6-mer frequency, TF over GST control).
With CGCACT the binding signal was 1.39 fold enrichment (6-mer frequency, TF over GST control).
With ACATCG the binding signal was 1.08 fold enrichment (6-mer frequency, TF over GST control).

Each sequence was assayed against ETV6 (Homo sapiens, UniProt P41212 1-452) in the same assay as above. Details: protein: recombinant; tags: N-terminal GST; dsDNA, one strand shown.
ETV6, sequence (P41212 whole entry): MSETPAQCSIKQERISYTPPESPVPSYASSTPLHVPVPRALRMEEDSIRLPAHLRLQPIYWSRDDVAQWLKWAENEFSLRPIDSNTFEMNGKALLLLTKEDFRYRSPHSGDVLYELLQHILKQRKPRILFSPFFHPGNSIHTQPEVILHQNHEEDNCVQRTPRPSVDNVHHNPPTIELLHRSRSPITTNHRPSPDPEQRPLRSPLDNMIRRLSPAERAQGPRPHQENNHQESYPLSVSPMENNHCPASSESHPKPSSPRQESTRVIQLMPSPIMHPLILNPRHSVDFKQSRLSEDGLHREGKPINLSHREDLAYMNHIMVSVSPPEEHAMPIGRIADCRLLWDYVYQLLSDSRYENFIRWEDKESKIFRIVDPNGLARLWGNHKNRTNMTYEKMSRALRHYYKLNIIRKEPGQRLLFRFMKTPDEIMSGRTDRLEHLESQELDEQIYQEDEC
How it was run: as §1
GTCACA was tested, and the binding signal was 1.06 fold enrichment (6-mer frequency, TF over GST control).
ATGGGT was tested, and the binding signal was 1.33 fold enrichment (6-mer frequency, TF over GST control).
With GTTTGA the binding signal was 1.28 fold enrichment (6-mer frequency, TF over GST control).
For ATTGGG, the binding signal was 1.16 fold enrichment (6-mer frequency, TF over GST control).
For CGTCCC, the binding signal was 1.32 fold enrichment (6-mer frequency, TF over GST control).
In the case of GCTCTG, the binding signal is reported as 1.17 fold enrichment (6-mer frequency, TF over GST control).
In the case of TTCCCT, the binding signal is reported as 1.66 fold enrichment (6-mer frequency, TF over GST control).
CCGGCC was tested, and the binding signal was 1.11 fold enrichment (6-mer frequency, TF over GST control).
In the case of TTCTTG, the binding signal is reported as 1.38 fold enrichment (6-mer frequency, TF over GST control).
With TGTTTG the binding signal was 1.41 fold enrichment (6-mer frequency, TF over GST control).
With ATTGCC the binding signal was 1.26 fold enrichment (6-mer frequency, TF over GST control).
In the case of ACGCCC, the binding signal is reported as 1.13 fold enrichment (6-mer frequency, TF over GST control).
For CACTCC, the binding signal was 1.28 fold enrichment (6-mer frequency, TF over GST control).
For AAAAAA, the binding signal was 1.35 fold enrichment (6-mer frequency, TF over GST control).
CAGGAA was tested, and the binding signal was 1.83 fold enrichment (6-mer frequency, TF over GST control).
For GCCCGC, the binding signal was 1.07 fold enrichment (6-mer frequency, TF over GST control).
With TACGTC the binding signal was 1.37 fold enrichment (6-mer frequency, TF over GST control).
TAATCC was tested, and the binding signal was 1.27 fold enrichment (6-mer frequency, TF over GST control).
With GCGGAA the binding signal was 1.58 fold enrichment (6-mer frequency, TF over GST control).
TGATGT was tested, and the binding signal was 1.22 fold enrichment (6-mer frequency, TF over GST control).
With CCGACA the binding signal was 1.23 fold enrichment (6-mer frequency, TF over GST control).
In the case of CGGAAG, the binding signal is reported as 3.4 fold enrichment (6-mer frequency, TF over GST control).
In the case of TTTAAT, the binding signal is reported as 1.28 fold enrichment (6-mer frequency, TF over GST control).
With GGAACA the binding signal was 1.02 fold enrichment (6-mer frequency, TF over GST control).
For TGATAT, the binding signal was 1.06 fold enrichment (6-mer frequency, TF over GST control).
With CTTGTC the binding signal was 1.25 fold enrichment (6-mer frequency, TF over GST control).
For ATACGC, the binding signal was 1.2 fold enrichment (6-mer frequency, TF over GST control).
With TGACGA the binding signal was 1.16 fold enrichment (6-mer frequency, TF over GST control).
With CCGCAA the binding signal was 1.33 fold enrichment (6-mer frequency, TF over GST control).
With ACCCCC the binding signal was 1.06 fold enrichment (6-mer frequency, TF over GST control).
With TCAAAT the binding signal was 1.07 fold enrichment (6-mer frequency, TF over GST control).
GATTTG was tested, and the binding signal was 1.09 fold enrichment (6-mer frequency, TF over GST control).
For CGTCAC, the binding signal was 1.24 fold enrichment (6-mer frequency, TF over GST control).
In the case of TTCGAG, the binding signal is reported as 1.28 fold enrichment (6-mer frequency, TF over GST control).
In the case of GGTTTC, the binding signal is reported as 1.51 fold enrichment (6-mer frequency, TF over GST control).
With ACTGCG the binding signal was 1.18 fold enrichment (6-mer frequency, TF over GST control).
ACTGAC was tested, and the binding signal was 1.19 fold enrichment (6-mer frequency, TF over GST control).
With AAGTTG the binding signal was 1.17 fold enrichment (6-mer frequency, TF over GST control).
With CGCACT the binding signal was 1.25 fold enrichment (6-mer frequency, TF over GST control).
For ACATCG, the binding signal was 1.04 fold enrichment (6-mer frequency, TF over GST control).
